Common to all, as to experiment: NCI-60 one-dose screen, 48 h (100 = growth as untreated, 0 = no growth, -100 = all killed)
Test [1] concerns HCT-15 colon. Conditions: 10 µM unless noted.
The test system of test [2] is HT29 colon. Particulars: 10 µM unless noted.
The test system of test [3] is SNB-75 CNS. Particulars: 10 µM unless noted.
For test [4], the system named is SNB-19 CNS. Particulars: 10 µM unless noted.
For test [5], the system named is U251 CNS. Particulars: 10 µM unless noted.
The subject of test [6] is PC-3 prostate. Conditions: 10 µM unless noted.
The subject of test [7] is SK-MEL-5 melanoma. Conditions: 10 µM unless noted.
Test [8] concerns UACC-62 melanoma. Particulars: 10 µM unless noted.
Test [9] relates to LOX IMVI melanoma. Particulars: 10 µM unless noted.
Test [10] concerns SK-MEL-28 melanoma. Conditions: 10 µM unless noted.
The subject of test [11] is SK-MEL-2 melanoma. Particulars: 10 µM unless noted.
In test [12] the test system is EKVX NSCLC. Conditions: 10 µM unless noted.
In test [13] the test system is SN12C renal. Conditions: 10 µM unless noted.
For test [14], the system named is UO-31 renal. Particulars: 10 µM unless noted.
Test [15] relates to TK-10 renal. Conditions: 10 µM unless noted.
In test [16] the test system is ACHN renal. Conditions: 10 µM unless noted.
Test [17] concerns CAKI-1 renal. Conditions: 10 µM unless noted.
For test [18], the system named is A498 renal. Conditions: 10 µM.
The test system of test [19] is HL-60(TB) leukemia. Conditions: 10 µM unless noted.
Test [20] concerns CCRF-CEM leukemia. Conditions: 10 µM unless noted.

This is part of a sample that, as a whole, favours compounds with a hit. Of some 83,000 tested, about 20% had one in any assay.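 48-hour exposure, single concentration, 96-well plates; percent growth endpoint where 0 means no net growth. Active: below 10.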 Unmarked numbers belong to inactive results. Active and inactive are the calls of the source.

`C[C@]12CCc3sc(NCCc4ccccc4)nc3C1=CC[C@@H]1[C@@H]2CC[C@]2(C)C(=O)CC[C@@H]12`: the growth was 22.5% in [1]; 34.3% in [2]; 85.5% in test [3]; 80.2% in [4]; 60.1% in test [5]; 38.8% in test [6]. Besides, the growth was 66% in test [7]; 75.6% in [8]; 70.2% in [9]; 83.3% in test [10]; 92.1% in test [11]; 92.4% in test [12]. For the same compound, the growth in [13] was 68.5%; in test [14] it was 50.4%; in test [15], 91.3%; in test [16], 73.8%; in [17] it was 73.5%; in test [18] it was 86.9%. Also, the results for the growth in [19] and in [20] were 1.45% (active) and 8.44% (active), respectively.
As to `O=C([O][Hg][CH2]C1COCC([CH2][Hg][O]C(=O)c2ccccc2)O1)c1ccccc1` (configuration not stated), the growth in test [1] is -83% (active); in test [2], 50.4%; in [3], 92%; in test [4], 102%; in [5] it was 58.9%; in [6], 91.9%. Besides, the growth in test [7] is 102%; in test [8], 91%; in test [9], 11.4%; in test [10], 115%; in [11], 105%; in test [12] it was 103%. The growth in [13] is 56.8%; in test [14], -12.1% (active); in [15] it was 38.1%; in test [16], 70.6%; in test [17], 57.2%; in test [18], 114%. For the same compound, the growth in test [19] is 23.1%.
Turning to `CN[C@@]1(c2ccccc2Cl)CCCC[C@@H]1NCC1CCCO1` (some centres not stated), the growth in [1] was 104%; in [2] it was 101%; in test [3] it was 88.2%; in test [4], 95.8%; in test [5] it was 98.2%; in [6], 94.2%. The growth in [7] is 102%; in [8], 96.5%; in test [9], 97.8%; in test [10], 101%; in [11], 99.7%; in test [12] it was 99.2%. Also, the growth is 96.8% in [13]; 86.4% in [14]; 102% in [15]; 99.4% in [16]; 93.9% in test [17]; 94.4% in test [18]. In addition, the growth in [19] is 99.9%.
`C/C(CC(C)(C)N1CC1)=N\NC(=O)Nc1cccc2ccccc12`: the growth in [1] is 60.8%; in test [2], 38.6%; in test [3], 58.8%; in test [4], 63.5%; in test [5], 57.3%; in [6] it was 64.4%. Besides, the growth in test [7] was 72.3%; in test [8] it was 68.4%; in test [9] it was 46.1%; in test [10], 102%; in [11], 72.9%; in test [12], 78.5%. Moreover, the growth in test [13] was 63.3%; in test [14] it was 57.9%; in test [15], 61.3%; in test [16], 42.3%; in test [17], 28.9%; in [18], 59.3%. The growth in test [19] was 77.6%; in test [20], 82.3%.
For `O=C1OCC2=C1C(c1ccccc1)c1cc3c(cc1N2)OCO3` (configuration not stated), the growth in [1] was 10.9%; in test [2], 4.87% (active); in test [3], 45.9%; in test [4] it was 36.2%; in test [5], 9.54% (active); in test [6], 25.9%. Further, the growth is -39.6% (active) in [7]; 31% in test [8]; 26.2% in [9]; 64.2% in test [10]; 15.6% in [11]; 48% in [12]. Further, the growth is 21.5% in [13]; 45.6% in [14]; 56.9% in [15]; 27.1% in test [16]; 38.8% in [17]; -6.52% (active) in test [18]. Moreover, the growth in test [19] was 2.29% (active).
`COc1ccc(/C=C\c2cc(OC)c(OC)c(OC)c2)cc1NC(=O)/C=C/c1ccc(OC)c(OC)c1`: the growth in [1] is 29.7%; in test [2] it was 15.7%; in test [3], 16%; in test [4] it was 36.6%; in [5], 35.4%; in test [6], 31.7%. Further, the growth in [7] is 5.07% (active); in test [8], 36.6%; in test [9], 30.8%; in test [10], 51.8%; in [11], 66.9%; in [12] it was 55.1%. Also, the growth was 43.5% in test [13]; 41.6% in [14]; 91% in test [15]; 42% in test [16]; 42.3% in [17]; -1.67% (active) in test [18]. In addition, the growth in test [19] was -24.9% (active); in test [20], 12.1%.
As for `C1CCC([PH+](C2CCCCC2)C2CCCCC2[PH+](C2CCCCC2)C2CCCCC2)CC1.O=C(C1[CH-]CCCC1)C1CCCC[N-]1.[Au]` (configuration not stated), the growth is 2.02% (active) in [1]; -43.7% (active) in [2]; -6.22% (active) in [3]; -95.2% (active) in test [4]; -84.1% (active) in [5]; -6.85% (active) in test [6]. The growth was -98.8% (active) in test [7]; -85.8% (active) in test [8]; -95.9% (active) in test [9]; -69.5% (active) in test [10]; -52.6% (active) in test [11]; -53.2% (active) in test [12]. Moreover, the growth in [13] is -52.3% (active); in [14], -87.9% (active); in test [15], -47.7% (active); in [16] it was -74.6% (active); in [17], -57.4% (active); in [18], -51.3% (active). The results for the growth in test [19] and in test [20] were -39.2% (active) and 2.64% (active), respectively.
On to `C/C(Cc1ccc(Cl)cc1)=C(\c1ccc(OCCN2CCOCC2)cc1)c1ccc(OC(=O)Cc2ccccc2)cc1`, for which the growth was 91.1% in [1]; 79.5% in [2]; 89.6% in [3]; 101% in test [4]; 97.4% in [5]; 81.9% in test [6]. Besides, the growth in [7] is 95.6%; in [8], 84.5%; in test [9], 97%; in [10], 99.7%; in test [11], 84.9%; in test [12], 93.3%. The growth is 93.8% in test [13]; 67.5% in test [14]; 86.7% in test [15]; 104% in test [16]; 71.6% in test [17]; 98.6% in [18]. The growth in test [19] was 100%; in test [20] it was 98.9%.

Source of the values: PubChem BioAssay (NCI).
